Laboratory results: the supplement of paper PMC10849652
Of roughly 8,800 targets only a part is listed; those with a hit were picked by preference. About 0.5% of all pairs of compound and target were hits.

Key:
Assay in all cases: log2 fold change, soluble protein after heating vs DMSO (PISA); higher = thermal stabilisation; K562 lysate, 10 uM; active = over 0.2 and 3.5 SD of the protein, either way, in both replicates (recomputed)
nilotinib = compound: Cc1cn(-c2cc(NC(=O)c3ccc(C)c(Nc4nccc(-c5cccnc5)n4)c3)cc(C(F)(F)F)c2)cn1 [nilotinib]
In short: (§1)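 Soluble protein was defined as the supernatant remaining after 21,000xg for 90 min, following pooling of heated aliquots and adjustment to 0.5% NP-40 at 4°C. Before that, crude K562 extract at 1 mg/mL protein in PBS pH 7.4 with 1 mM MgCl2 was treated with 10 μM compound for 30 min and heated for 3 min across 48°C-58°C. Quantification used TMTpro 16plex LC-MS/MS with channel sums equalised, and values are log-two fold changes in thermal stability relative to solvent controls from duplicates.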

[1] = compound: Cc1nc(Nc2n[nH]c3c2CN(C(=O)N[C@H](CN(C)C)c2ccccc2)C3(C)C)c2sccc2n1
In short: as §1

dasatinib = compound: Cc1nc(Nc2ncc(C(=O)Nc3c(C)cccc3Cl)s2)cc(N2CCN(CCO)CC2)n1 [dasatinib]
In short: as §1

[2] = compound: Cc1ncc(-c2ccnc(Nc3ccc(S(C)(=O)=O)cc3)n2)n1C(C)C
In short: as §1

[3] = compound: Cn1cc(-c2ccc3c(c2)CCN3C(=O)Cc2cccc(C(F)(F)F)c2)c2c(N)ncnc21
In short: as §1

tipifarnib = compound: Cn1cncc1[C@@](N)(c1ccc(Cl)cc1)c1ccc2c(c1)c(-c1cccc(Cl)c1)cc(=O)n2C [tipifarnib]
In short: as §1

[4] = compound: NC(=O)c1cnc(N[C@@H]2CCCC[C@@H]2N)nc1Nc1cccc(-n2nccn2)c1
In short: as §1

[5] = compound: NC1(c2ccc(-c3nc4ccn5c(=O)[nH]nc5c4cc3-c3ccccc3)cc2)CCC1
In short: as §1

quisinostat = compound: Cn1cc(CNCC2CCN(c3ncc(C(=O)NO)cn3)CC2)c2ccccc21 [quisinostat]
In short: as §1

[6] = compound: NC(=O)Nc1cc(-c2cccc(F)c2)sc1C(=O)N[C@H]1CCCNC1
In short: as §1

Measured: log2 fold change

NSA2 (UniProt O95478)
inactive: nilotinib 0.102 | [1] -0.04 | dasatinib -0.323 | [2] -0.08 | [3] -0.113 | tipifarnib -0.004 | [4] 0.076 | [5] -0.15

NDC1 (UniProt Q9BTX1)
Chain of UniProt Q9BTX1 (Q9BTX1 whole entry, looked up): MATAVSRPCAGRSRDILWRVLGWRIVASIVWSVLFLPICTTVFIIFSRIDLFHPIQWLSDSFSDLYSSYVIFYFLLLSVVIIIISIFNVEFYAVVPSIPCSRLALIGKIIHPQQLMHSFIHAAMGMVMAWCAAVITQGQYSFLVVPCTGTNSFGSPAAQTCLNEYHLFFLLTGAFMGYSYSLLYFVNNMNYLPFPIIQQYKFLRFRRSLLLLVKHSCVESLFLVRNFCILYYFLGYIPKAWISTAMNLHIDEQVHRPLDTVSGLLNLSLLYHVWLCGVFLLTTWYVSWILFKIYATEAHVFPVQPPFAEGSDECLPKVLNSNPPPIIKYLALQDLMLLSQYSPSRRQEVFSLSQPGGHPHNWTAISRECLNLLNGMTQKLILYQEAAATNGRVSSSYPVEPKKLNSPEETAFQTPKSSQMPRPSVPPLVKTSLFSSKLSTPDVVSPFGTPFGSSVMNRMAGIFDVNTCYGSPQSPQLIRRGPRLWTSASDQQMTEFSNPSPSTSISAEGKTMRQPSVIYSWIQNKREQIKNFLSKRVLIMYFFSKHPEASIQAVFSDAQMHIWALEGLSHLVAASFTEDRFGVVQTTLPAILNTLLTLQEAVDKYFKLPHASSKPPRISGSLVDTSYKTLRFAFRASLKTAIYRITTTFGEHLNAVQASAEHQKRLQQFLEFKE
inactive: nilotinib -0.019 | [1] -0.006 | dasatinib -0.071 | [2] -0.018 | [3] 0.052 | quisinostat -0.03 | tipifarnib 0.009 | [6] 0 | [4] -0.01 | [5] -0.028

PAGE4 (UniProt O60829)
inactive: dasatinib -0.086 | [3] -0.035 | quisinostat -0.097 | [6] 0.036 | [4] 0.04 | [5] 0.004

P2RY1 (UniProt P47900)
inactive: dasatinib 0.012 | [3] -0.027 | [4] -0.182 | [5] 0.004

NUMB isoform 2 (UniProt P49757)
inactive: nilotinib -0.293 | [1] -0.07 | dasatinib 0.227 | [2] 0.225 | [3] -0.127 | tipifarnib -0.068

NUDT5 (UniProt C9JYY9)
inactive: nilotinib -0.049 | [1] 0.02 | [2] 0.228 | tipifarnib -0.068 | [5] -0.119

MYBL2 (UniProt P10244)
Chain of UniProt P10244 (P10244 whole entry, looked up): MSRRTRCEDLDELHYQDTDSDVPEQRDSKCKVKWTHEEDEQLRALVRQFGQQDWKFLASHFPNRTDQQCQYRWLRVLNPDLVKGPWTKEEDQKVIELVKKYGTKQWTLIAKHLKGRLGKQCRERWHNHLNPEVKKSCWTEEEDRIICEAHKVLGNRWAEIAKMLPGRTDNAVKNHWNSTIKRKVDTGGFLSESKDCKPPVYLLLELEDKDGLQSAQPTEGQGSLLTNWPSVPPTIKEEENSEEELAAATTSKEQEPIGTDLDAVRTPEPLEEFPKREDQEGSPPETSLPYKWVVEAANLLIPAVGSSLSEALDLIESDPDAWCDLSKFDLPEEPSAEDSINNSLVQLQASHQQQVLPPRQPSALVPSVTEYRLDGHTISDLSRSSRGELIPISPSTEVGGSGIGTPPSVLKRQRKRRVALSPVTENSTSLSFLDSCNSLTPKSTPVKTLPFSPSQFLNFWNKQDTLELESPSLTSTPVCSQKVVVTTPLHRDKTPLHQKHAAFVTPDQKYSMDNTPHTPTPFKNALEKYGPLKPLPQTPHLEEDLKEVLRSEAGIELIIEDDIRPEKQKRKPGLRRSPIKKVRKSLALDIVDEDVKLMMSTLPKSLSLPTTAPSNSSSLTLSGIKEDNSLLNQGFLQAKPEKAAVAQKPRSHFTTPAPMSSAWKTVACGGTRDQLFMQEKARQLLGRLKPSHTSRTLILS
inactive: dasatinib -0.055 | [3] -0.012 | quisinostat -0.071 | [6] -0.021 | [5] -0.015

PARD3B (UniProt Q8TEW8)
inactive: dasatinib 0.051 | [3] -0.095 | [5] 0.174

ORC3 (UniProt Q9UBD5)
inactive: nilotinib 0.038 | [1] -0.062 | [2] 0.059 | tipifarnib -0.084 | [4] -0.053

PAK1 (UniProt Q13153)
inactive: nilotinib 0.028 | [1] 0.02 | dasatinib 0.046 | [2] 0.012 | [3] -0.024 | quisinostat 0.044 | tipifarnib -0.053 | [6] -0.028 | [4] -0.025 | [5] -0.012

MYO10 (UniProt Q9HD67)
inactive: nilotinib -0.019 | [1] -0.021 | [2] 0.126 | quisinostat 0.074 | tipifarnib -0.063 | [6] -0.051 | [5] -0.161

NDUFAF5 (UniProt Q5TEU4)
Chain of UniProt Q5TEU4 (Q5TEU4 whole entry, looked up): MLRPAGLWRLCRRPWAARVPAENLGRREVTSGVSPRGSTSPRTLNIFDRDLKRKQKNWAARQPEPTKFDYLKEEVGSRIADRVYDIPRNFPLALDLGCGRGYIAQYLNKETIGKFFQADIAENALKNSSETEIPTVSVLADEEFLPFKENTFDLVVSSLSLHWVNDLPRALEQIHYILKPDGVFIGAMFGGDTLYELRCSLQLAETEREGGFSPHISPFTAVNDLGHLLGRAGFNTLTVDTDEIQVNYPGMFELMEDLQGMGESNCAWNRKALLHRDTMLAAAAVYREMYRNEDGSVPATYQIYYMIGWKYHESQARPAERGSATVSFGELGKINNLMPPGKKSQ
inactive: dasatinib 0.02 | [3] -0.061 | quisinostat -0.078 | [6] 0.114 | [4] -0.034 | [5] -0.042

NFAT5 isoform 4 (UniProt O94916)
inactive: quisinostat 0.014 | [6] 0.012

PAPOLG (UniProt Q9BWT3)
inactive: nilotinib 0.025 | [1] -0.025 | dasatinib -0.023 | [2] 0.031 | [3] 0.079 | quisinostat -0.056 | tipifarnib 0.079 | [6] -0.054 | [5] 0.445

NF1 (UniProt P21359)
inactive: nilotinib -0.021 | [1] 0.053 | dasatinib 0.007 | [2] -0.039 | [3] 0.024 | quisinostat -0.059 | tipifarnib 0.018 | [6] 0.041 | [4] 0.016 | [5] -0.016

NSL1 (UniProt Q96IY1)
Chain of UniProt Q96IY1 (Q96IY1 whole entry, looked up): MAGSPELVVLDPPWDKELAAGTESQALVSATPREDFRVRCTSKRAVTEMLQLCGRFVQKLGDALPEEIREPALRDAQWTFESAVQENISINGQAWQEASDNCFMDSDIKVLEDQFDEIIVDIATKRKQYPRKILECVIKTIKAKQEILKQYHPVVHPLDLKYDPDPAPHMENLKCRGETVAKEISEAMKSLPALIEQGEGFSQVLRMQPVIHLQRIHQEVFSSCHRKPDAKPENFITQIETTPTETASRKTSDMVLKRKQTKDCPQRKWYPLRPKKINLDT
inactive: nilotinib -0.018 | [1] 0.005 | dasatinib -0.01 | [2] -0.014 | [3] 0 | quisinostat -0.009 | tipifarnib 0.024 | [6] -0.003 | [4] 0.01 | [5] -0.007

NUMB (UniProt P49757)
inactive: nilotinib -0.03 | [1] -0.024 | dasatinib -0.072 | [2] -0.008 | [3] 0.001 | quisinostat -0.02 | tipifarnib 0.001 | [6] -0.029 | [4] -0.026 | [5] 0.003

MYOM1 (UniProt P52179)
Chain of UniProt P52179 (P52179 whole entry, looked up): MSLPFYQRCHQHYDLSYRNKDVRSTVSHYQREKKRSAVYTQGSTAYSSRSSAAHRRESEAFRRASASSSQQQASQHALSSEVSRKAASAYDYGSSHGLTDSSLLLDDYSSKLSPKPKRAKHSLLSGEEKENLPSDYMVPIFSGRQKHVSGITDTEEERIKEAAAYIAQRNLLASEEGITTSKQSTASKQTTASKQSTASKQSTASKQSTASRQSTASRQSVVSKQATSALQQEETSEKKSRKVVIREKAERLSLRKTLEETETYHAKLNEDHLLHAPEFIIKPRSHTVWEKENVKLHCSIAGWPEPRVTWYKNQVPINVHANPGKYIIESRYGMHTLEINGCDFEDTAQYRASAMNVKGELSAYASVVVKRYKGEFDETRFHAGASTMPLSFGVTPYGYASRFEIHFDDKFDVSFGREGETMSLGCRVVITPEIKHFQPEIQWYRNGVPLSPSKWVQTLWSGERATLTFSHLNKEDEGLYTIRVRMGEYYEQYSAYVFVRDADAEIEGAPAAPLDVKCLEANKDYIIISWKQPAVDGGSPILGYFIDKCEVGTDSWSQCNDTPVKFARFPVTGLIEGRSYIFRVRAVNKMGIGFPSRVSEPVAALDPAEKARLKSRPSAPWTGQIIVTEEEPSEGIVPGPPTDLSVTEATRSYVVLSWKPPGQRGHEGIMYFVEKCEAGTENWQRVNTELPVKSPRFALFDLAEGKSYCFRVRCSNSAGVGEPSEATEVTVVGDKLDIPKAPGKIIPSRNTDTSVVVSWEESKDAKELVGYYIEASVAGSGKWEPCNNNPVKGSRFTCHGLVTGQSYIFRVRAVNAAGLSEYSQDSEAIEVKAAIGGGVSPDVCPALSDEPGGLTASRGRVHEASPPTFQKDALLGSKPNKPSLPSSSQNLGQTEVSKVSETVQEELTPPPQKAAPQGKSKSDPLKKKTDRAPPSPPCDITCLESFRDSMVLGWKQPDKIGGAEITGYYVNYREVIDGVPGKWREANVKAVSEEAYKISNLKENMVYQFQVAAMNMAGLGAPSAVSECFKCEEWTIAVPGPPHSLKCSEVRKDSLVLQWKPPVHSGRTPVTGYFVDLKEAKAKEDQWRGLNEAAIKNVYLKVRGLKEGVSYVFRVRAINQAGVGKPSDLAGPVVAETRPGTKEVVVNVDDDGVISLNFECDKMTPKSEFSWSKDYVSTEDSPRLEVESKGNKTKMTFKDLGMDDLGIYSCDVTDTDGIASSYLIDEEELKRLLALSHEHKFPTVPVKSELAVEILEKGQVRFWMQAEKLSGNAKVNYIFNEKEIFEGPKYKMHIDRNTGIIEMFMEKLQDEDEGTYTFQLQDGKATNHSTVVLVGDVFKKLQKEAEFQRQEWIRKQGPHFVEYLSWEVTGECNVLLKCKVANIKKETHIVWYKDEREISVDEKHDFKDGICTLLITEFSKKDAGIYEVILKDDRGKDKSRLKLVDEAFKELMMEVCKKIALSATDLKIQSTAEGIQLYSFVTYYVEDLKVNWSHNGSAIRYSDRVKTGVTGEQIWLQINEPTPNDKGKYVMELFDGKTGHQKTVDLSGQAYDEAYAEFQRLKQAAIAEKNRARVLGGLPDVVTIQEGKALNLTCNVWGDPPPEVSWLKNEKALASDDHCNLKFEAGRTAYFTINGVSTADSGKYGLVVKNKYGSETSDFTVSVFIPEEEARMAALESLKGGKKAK
inactive: nilotinib -0.127 | [1] -0.078 | dasatinib 0.058 | [2] 0.039 | [3] 0.023 | quisinostat 0.115 | tipifarnib 0.01 | [6] 0.083 | [4] -0.016 | [5] -0.035

MYH6 (UniProt P13533)
inactive: quisinostat -0.007 | [6] 0.082 | [4] 0.092 | [5] -0.114

NR2C2 isoform 2 (UniProt P49116)
Chain of UniProt P49116 (P49116 whole entry, looked up): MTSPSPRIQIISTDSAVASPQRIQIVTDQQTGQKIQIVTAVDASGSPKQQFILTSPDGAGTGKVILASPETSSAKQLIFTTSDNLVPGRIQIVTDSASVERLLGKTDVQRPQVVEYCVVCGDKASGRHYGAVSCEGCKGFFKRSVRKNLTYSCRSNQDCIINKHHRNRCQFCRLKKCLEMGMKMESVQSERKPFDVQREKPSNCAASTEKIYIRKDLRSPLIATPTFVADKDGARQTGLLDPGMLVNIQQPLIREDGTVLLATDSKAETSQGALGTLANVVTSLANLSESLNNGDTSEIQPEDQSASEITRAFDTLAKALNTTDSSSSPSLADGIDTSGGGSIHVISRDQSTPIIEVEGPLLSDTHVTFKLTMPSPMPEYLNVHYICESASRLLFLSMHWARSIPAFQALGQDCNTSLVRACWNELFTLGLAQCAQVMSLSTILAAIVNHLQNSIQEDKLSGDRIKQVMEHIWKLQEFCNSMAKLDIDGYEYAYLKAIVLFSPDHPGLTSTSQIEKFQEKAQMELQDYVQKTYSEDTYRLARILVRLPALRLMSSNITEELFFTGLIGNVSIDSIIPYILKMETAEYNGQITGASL
inactive: dasatinib -0.033 | [3] 0.064 | quisinostat -0.054 | [6] 0.04 | [4] -0.025 | [5] -0.048

NEBL isoform 2 (UniProt O76041)
inactive: nilotinib -0.022 | [1] -0.001 | dasatinib -0.029 | [2] 0.015 | [3] -0.072 | quisinostat 0.012 | tipifarnib -0.021 | [6] -0.017 | [4] -0.027 | [5] -0.007

NTMT1 (UniProt S4R338)
inactive: [4] -0.027

NAA16 (UniProt Q6N069)
inactive: nilotinib 0.068 | [1] -0.139 | dasatinib -0.042 | [2] 0.039 | [3] 0.071 | tipifarnib -0.015 | [4] 0.08

NPLOC4 (UniProt I3L3I1)
active: quisinostat -0.986
inactive: dasatinib 0.057 | [3] -0.116 | [6] 0.196

MTOR (UniProt P42345)
inactive: nilotinib 0.007 | [1] -0.022 | dasatinib -0.064 | [2] 0.001 | [3] 0.039 | quisinostat -0.067 | tipifarnib 0.015 | [6] 0.04 | [4] 0.017 | [5] -0.033

NFKBIB (UniProt Q15653)
Chain of UniProt Q15653 (Q15653 whole entry, looked up): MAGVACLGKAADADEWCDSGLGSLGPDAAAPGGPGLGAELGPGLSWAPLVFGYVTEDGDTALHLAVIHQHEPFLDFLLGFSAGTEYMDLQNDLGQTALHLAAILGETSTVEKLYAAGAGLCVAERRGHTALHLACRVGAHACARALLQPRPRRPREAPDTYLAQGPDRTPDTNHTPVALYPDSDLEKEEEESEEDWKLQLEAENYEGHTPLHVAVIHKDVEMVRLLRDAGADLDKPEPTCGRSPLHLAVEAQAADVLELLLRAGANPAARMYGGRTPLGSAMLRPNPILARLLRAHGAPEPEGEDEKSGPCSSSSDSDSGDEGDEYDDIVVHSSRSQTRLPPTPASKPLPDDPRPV
inactive: nilotinib -0.004 | [1] -0.015 | dasatinib -0.042 | [2] 0.052 | [3] 0.043 | quisinostat -0.062 | tipifarnib 0.059 | [6] 0.025 | [4] 0.004 | [5] -0.08

MT-ATP8 (UniProt P03928)
Chain of UniProt P03928 (P03928 whole entry, looked up): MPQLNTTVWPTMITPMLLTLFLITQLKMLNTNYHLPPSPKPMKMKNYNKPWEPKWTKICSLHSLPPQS
inactive: nilotinib 0.055 | [1] 0.177 | [2] 0.214 | quisinostat 0.043 | tipifarnib 0.085 | [6] 0.056 | [4] -0.067 | [5] -0.084

NUB1 isoform 2 (UniProt Q9Y5A7)
inactive: quisinostat 0.205 | [6] -0.019

NUDT6 (UniProt P53370)
Chain of UniProt P53370 (P53370 whole entry, looked up): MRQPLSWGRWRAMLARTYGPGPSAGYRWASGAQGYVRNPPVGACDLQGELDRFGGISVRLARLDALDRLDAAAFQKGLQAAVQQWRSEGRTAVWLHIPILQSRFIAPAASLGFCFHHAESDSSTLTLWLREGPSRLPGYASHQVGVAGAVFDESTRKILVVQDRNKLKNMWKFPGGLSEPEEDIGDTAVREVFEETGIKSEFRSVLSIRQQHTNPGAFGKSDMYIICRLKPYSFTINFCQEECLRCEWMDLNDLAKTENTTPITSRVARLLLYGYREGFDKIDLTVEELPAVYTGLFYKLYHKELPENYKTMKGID
inactive: dasatinib -0.013 | [3] 0.032 | quisinostat 0.021 | [6] -0.03 | [5] -0.058

MTHFD1 (UniProt V9GZ32)
inactive: nilotinib -0.43 | [1] -0.802 | [2] -0.041 | tipifarnib 0.188 | [4] -0.185

NSUN7 (UniProt Q8NE18)
active: quisinostat -0.573
inactive: [6] 0.01 | [4] 0.009 | [5] -0.031

OPA1 isoform 2 (UniProt O60313)
inactive: nilotinib 0.026 | [1] -0.008 | dasatinib -0.07 | [2] 0.007 | [3] 0.018 | quisinostat 0.055 | tipifarnib -0.035 | [6] 0.025 | [4] 0.016 | [5] -0.012

NCAPG2 (UniProt Q86XI2)
inactive: nilotinib -0.002 | [1] -0.035 | dasatinib -0.078 | [2] -0.024 | [3] -0.015 | quisinostat -0.092 | tipifarnib 0.003 | [6] 0.061 | [4] 0.045 | [5] -0.031
